# From PubChem BioAssay (NCATS)
# Records with an inconclusive call do not appear. A call without a number means that no potency is given here. Where a structure was tested more than once in an assay, its records may differ in their call. The source made the active and inactive calls. Calls come from the whole dose curve. Square brackets hold non-standard residues; d marks the D form. Peptide text beside a SMILES is read from it. dPhe(4-Cl) = N[C@H](Cc1ccc(Cl)cc1)C(=O)O; d2Nal = N[C@H](Cc1ccc2ccccc2c1)C(=O)O; dCit = NC(=O)NCCC[C@@H](N)C(=O)O; d3Pal = N[C@H](Cc1cccnc1)C(=O)O
# How the values were obtained:
# [1] = Primary qHTS for Huh7 cytotoxicity: counterscreen for inhibitors of MERS-S pseudotyped particle cell entry (AID 1479147); details: outcome: dose series up to 57.1 µM unless noted
# [2] = Primary qHTS for inhibitors of MERS-S pseudo-typed particle cell entry (AID 1479149); details: outcome: dose series up to 57.1 µM unless noted; note: nearly all actives have a fitted effect of over 60% in size
# [3] = Primary qHTS for Vero E6 cytotoxicity: counterscreen for inhibitors of SARS-S pseudo-typed particle cell entry (AID 1479150); details: outcome: dose series up to 57.1 µM unless noted
# [4] = Cytotoxicity counterscreen for inhibitors of SARS-CoV-2 cell entry (AID 1645845); details: outcome: dose series up to 57.1 µM unless noted; note: nearly all actives have a fitted effect of over 50% in size
# Procedure, shortened: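 48 h compound treatment (after 1 h preincubation), HEK293-ACE2 cells, 37 C/5% CO2; ATP luminescence endpoint; normalized to cell wells and media blanks.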
# [5] = Primary qHTS to identify inhibitors of SARS-CoV-2 cell entry (AID 1645846); details: SARS-CoV-2 pseudovirus cell entry assay, luminescence; activity change, negative = inhibition: at 57.1 µM (top of the series) unless noted; note: nearly all actives have a fitted effect of over 45% in size; note: potency is the fitted concentration of half-maximal effect
# Procedure, shortened: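 HEK293 cells stably expressing human ACE2, pre-treated 1 h with compound, then infected with MLV particles pseudotyped with Wuhan-Hu-1 spike (C-terminal 19-aa truncation). Luciferase luminescence after 48 h at 37 °C, normalised to spike PP and bald PP.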
# [6] = target: Peroxisome proliferator-activated receptor delta (Homo sapiens) (UniProt Q03181); assay: qHTS assay for small molecule agonists of peroxisome proliferator-activated receptor delta signaling (AID 588534)
# Sequence of Peroxisome proliferator-activated receptor delta (Homo sapiens) (Q03181 whole entry, looked up): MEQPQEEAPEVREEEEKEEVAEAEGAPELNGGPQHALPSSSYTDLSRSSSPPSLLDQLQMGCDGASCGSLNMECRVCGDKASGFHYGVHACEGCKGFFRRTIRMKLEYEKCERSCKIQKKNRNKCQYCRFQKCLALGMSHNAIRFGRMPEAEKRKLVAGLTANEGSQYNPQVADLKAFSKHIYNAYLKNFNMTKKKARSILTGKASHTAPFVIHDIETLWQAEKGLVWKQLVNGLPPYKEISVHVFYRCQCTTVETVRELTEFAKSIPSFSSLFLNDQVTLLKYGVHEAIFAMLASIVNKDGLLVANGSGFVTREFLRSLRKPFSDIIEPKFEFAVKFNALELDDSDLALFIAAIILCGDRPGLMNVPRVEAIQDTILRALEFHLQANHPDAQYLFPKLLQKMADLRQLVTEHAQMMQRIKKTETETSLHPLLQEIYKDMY
# Procedure, shortened: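 Cell-based beta-lactamase reporter assay run in agonist mode: cells seeded and incubated 5 hrs at 37 C, compounds added and incubated 18 hrs at 37 C. CCF4 dye fluorescence read after 2 hrs at RT; EC50 and efficacy from Hill fits.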
Structure (SMILES),Potency [1],Potency [2],Potency [3],Potency [4],"activity change, negative = inhibition [5]",Potency [5],outcome [6]
Cc1[nH]cnc1C[C@H]1CCc2c(C)c3ccccc3n2C1=O,inactive,inactive,inactive,inactive,-26.5%,,
CO/N=C(/C(=O)N[C@@H]1C(=O)N2C(C(=O)OC(C)OC(C)=O)=C(COC(N)=O)CS[C@H]12)c1ccco1 (some centres not stated),inactive,inactive,inactive,inactive,-14.5%,,
Oc1cc(O)cc(O)c1,inactive,inactive,inactive,inactive,-21.2%,,
Cc1ccc(S(=O)(=O)O)cc1,inactive,inactive,inactive,inactive,-13.7%,,
CN(C)C(=O)NC1CCC(CCN2CCN(c3cccc(Cl)c3Cl)CC2)CC1 (configuration not stated),inactive,inactive,inactive,inactive,-20.6% [at 27.1 µM],,
CC(=O)N[C@H](Cc1ccc2ccccc2c1)C(=O)N[C@H](Cc1ccc(Cl)cc1)C(=O)N[C@H](Cc1cccnc1)C(=O)N[C@@H](CO)C(=O)N[C@@H](Cc1ccc(O)cc1)C(=O)N[C@H](CCCNC(N)=O)C(=O)N[C@@H](CC(C)C)C(=O)N[C@@H](CCCN=C(N)N)C(=O)N1CCC[C@H]1C(=O)N[C@H](C)C(N)=O (Ac-[d2Nal][dPhe(4-Cl)][d3Pal]SY[dCit]LRP[dA]-NH2),inactive,inactive,inactive,inactive,-10.8% [at 27.1 µM],,
COC1=C(C(=O)O)N2C(=O)[C@@H](NC(=O)[C@H](N)C3=CCC=CC3)[C@H]2SC1,inactive,inactive,inactive,inactive,-17.7%,,
C[C@@H]1C[C@H]2[C@@H]3C[C@H](F)C4=CC(=O)C=C[C@]4(C)[C@@]3(Cl)[C@@H](O)C[C@]2(C)[C@H]1C(=O)COC(=O)C(C)(C)C,inactive,inactive,inactive,inactive,1.93%,,
C=CCNc1c(O)cc2c(O)c1C[C@@H](C)C[C@H](OC)[C@H](O)[C@@H](C)/C=C(/C)[C@H](OC(N)=O)[C@@H](OC)/C=C\C=C(\C)C(=O)N2,inactive,inactive,inactive,inactive,-94%,3.16 µM (active),
CC(C)(C)NCC(O)c1ccc(O)c(CO)n1 (configuration not stated),inactive,inactive,inactive,inactive,,inactive,
CCCCC(F)(F)C1(O)CCC2C(CC(=O)C2CCCCCCC(=O)O)O1 (configuration not stated),inactive,inactive,inactive,inactive,,inactive,
O=S(=O)(O)c1ccccc1,inactive,inactive,inactive,inactive,-15.3%,,inactive
CS(=O)(=O)OCCCNCCCOS(C)(=O)=O,inactive,inactive,inactive,inactive,-19.8%,,
